A selection: hits, their analogues and other compounds. The true share with any hit is near 2.4%.
Cruzain inh noDet: inhibitors of Trypanosoma cruzi cruzain without detergent; purified cruzain, Z-FR-AMC fluorescence, no detergent; P25779; AID 1476; hit rate 2.3% among 200,000; Potency, µM, without a hit: max response, negative = inhibition, hits mostly inhibitors;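 further: plate controls were enzyme without inhibitor for no effect and buffer without enzyme for full effect; nearly all actives have a fitted effect of over 40% in size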
Target sequence (P25779 123-467 limits assumed): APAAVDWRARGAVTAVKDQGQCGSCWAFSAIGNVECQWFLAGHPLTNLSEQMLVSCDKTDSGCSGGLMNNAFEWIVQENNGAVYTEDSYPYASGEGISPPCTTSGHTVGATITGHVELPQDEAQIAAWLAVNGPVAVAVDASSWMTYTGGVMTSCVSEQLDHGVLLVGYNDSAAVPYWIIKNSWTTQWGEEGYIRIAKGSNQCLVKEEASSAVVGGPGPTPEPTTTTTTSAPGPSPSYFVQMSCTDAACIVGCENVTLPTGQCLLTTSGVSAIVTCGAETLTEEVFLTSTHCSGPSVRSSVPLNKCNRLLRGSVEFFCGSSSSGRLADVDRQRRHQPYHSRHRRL
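Purified cruzain at 1.5 nM, pre-incubated 15 min with compound at room temperature in 100 mM sodium acetate pH 5.5, 5 mM DTT, 0.00005% Triton X-100. Reaction started with 2 uM Z-FR-AMC; AMC fluorescence increase over 60 s gives rate.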
Cruzain Triton: cruzain (T. cruzi) inhibition with detergent; purified cruzain, Z-FR-AMC fluorescence, 0.01% Triton; P25779; AID 1478; hit rate 0.43% among 200,000; Potency, µM, without a hit: max response, negative = inhibition, most hits filed as inhibitors;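 further: plate controls were neutral wells for no effect and buffer without enzyme for full effect; nearly all actives have a fitted effect of over 40% in size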
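15 min RT preincubation of 1.5 nM cruzain with compound, then 2 uM Z-FR-AMC added; kinetic AMC fluorescence, 60 s delta. Triton X-100 0.01%, pH 5.5.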
* marks the source's active call; other numbers are inactive results; ? = inconclusive. The call rests on the fitted dose curve; in most records, active means well fitted curve in the direction sought with a large enough effect; inconclusive means small, poorly fitted or top-dose-only effect, or another doubt; inactive means no such curve, though single readings can be large; an effect the other way counts as inactive or inconclusive. Potency means the concentration at half of the fitted maximal effect.

SMILES	Cruzain inh noDet	Cruzain Triton
Cc1ccc(-c2csc3nnc(SCC(=O)N4CCN(Cc5ccccc5)CC4)n23)cc1	20µM*	-6%
CC(C)c1ccc2c(c1)CC[C@H]1[C@@](C)(CN)CCC[C@@]21C	-6%	9%
Cc1cc(C)c(S(=O)(=O)N2CCN(c3ccc([N+](=O)[O-])c(NCC4CCCO4)c3)CC2)c(C)c1 (stereo not drawn)	?	-8%
CCC(=O)N1c2ccccc2CC1C(=O)NCCCN1CCN(c2ccccc2)CC1 (stereo not drawn)	3%	0%
O=S(=O)(c1ccccc1)c1nc(-c2ccco2)oc1NCc1ccco1	-7%	-9%
Cc1ccc(C2=NC(c3ccc(F)cc3)=Nc3ccc(C)cc3N2)cc1	25µM*	-1%
NC(=O)CC[C@H](NC(=O)c1ccc(F)cc1)C(=O)OCC(=O)Nc1c(F)c(F)c(F)c(F)c1F	13µM*	28µM*
CC(C)(C)C(=O)Oc1cc(N)n(S(=O)(=O)c2ccc(F)cc2)n1	2%	-3%
O=C(Cn1c(=O)nc(-c2ccccc2)c2cc(Cl)ccc21)N1CCN(c2ccc(F)cc2)CC1	-4%	3%
Cc1c(Cl)cccc1NC(=O)Cn1cc(C(=O)C2CCCCC2)c2ccccc21	?	-3%
CCC(=O)NC(=S)Nc1ccc(NC(=O)c2ccc(C)c([N+](=O)[O-])c2)cc1	10µM*	-3%
C[C@]12[C@H](O)CC3C(CC[C@@H]4C[C@@H](O)CC[C@]34C)[C@@]1(O)CC[C@@H]2C1=CC(=O)OC1 (stereo partly drawn)	8%	4%
COc1ccc(C(=O)OC(C(=O)c2ccccc2)c2ccccc2)cc1 (stereo not drawn)	-9%	-1%
Cc1nc(/N=C(\N)NC(=O)N2c3ccccc3Sc3ccccc32)nc2ccccc12	7.9µM*	-4%
COc1cccc(N2CCN(CC(=O)Nc3nnc(-c4ccccc4)s3)CC2)c1	25µM*	-2%
CCCC(C)C(=O)Nc1nc(C)c(-c2csc(Nc3ccccc3OC)n2)s1 (stereo not drawn)	?	5%
CC1CCN(S(=O)(=O)c2ccc3c(c2)N(CC(=O)NCc2ccccc2)C(=O)CO3)CC1	-10%	-1%
COc1ccc(OC)c(NC(=O)c2cc3c(=O)oc4ccccc4c3s2)c1	7%	0%
NC(=O)CC1NC(=O)c2cc([N+](=O)[O-])cc(I)c2OCCC(C(N)=O)NC(=O)[C@@H]2CCCN2C1=O (stereo partly drawn)	10%	-1%
COc1cccc(-c2csc(-c3c(N)c(C(=O)c4ccccc4)n4ccccc34)n2)c1	7.9µM*	-3%
Nc1nnc(SCC(=O)c2ccc3ccccc3c2)s1	32µM*	-5%
Cc1ccc(-c2nnc(Nc3ccccc3)c3ccccc23)cc1S(=O)(=O)NCc1nc2ccccc2[nH]1	?	-6%
O=C(Nc1ccc2ccccc2c1)c1cn(-c2ccccc2)nc1-c1cccs1	20µM*	-1%
CCN(CC)c1ccccc1	-6%	-1%
CC1=C(C(=O)N2CCCCC2)C(c2ccc(Cl)cc2)n2c(nc3ccccc32)N1 (stereo not drawn)	-3%	-4%
SMILES	Cruzain inh noDet	Cruzain Triton
O=C(Oc1ccc(S(=O)(=O)F)cc1F)c1ccccc1Cl	8%	0%
COc1ccc(-c2cc(-c3ccccc3)nc(SCC(=O)Nc3nccs3)c2C#N)cc1	7.9µM*	-8%
CCOc1ccc2nc(NC3=NC(C)(C)C=C(C)N3)nc(C)c2c1	16µM*	28µM*
O=Cc1cn(Cc2ccc([N+](=O)[O-])cc2)c2ccccc12	?	-7%
O=C(Nc1c(-c2ccccc2)nc2ccccn12)c1ccc(Br)cc1	19%	-6%
CCOC(=O)n1c(=O)oc2ccccc21	2%	7%
CCOC(=O)C1=C(c2ccccc2)N=c2s/c(=C\c3ccc(O)cc3)c(=O)n2C1c1cccs1 (stereo not drawn)	13µM*	1%
Cc1cc(=O)oc2ccc(OCC(=O)N(Cc3ccc(F)cc3)Cc3ccco3)cc12	-2%	-12%
O=C(CSc1nncn1-c1ccccc1)Nc1cc(Cl)cc(Cl)c1	25µM*	-2%
COc1cccc(C2C3=C(N=c4s/c(=C\c5cccc(O)c5)c(=O)n42)c2ccccc2CC3)c1OC (stereo not drawn)	10µM*	0%
COc1cc(NC(=O)c2cc3nc(-c4ccc(C)cc4)cc(C(F)(F)F)n3n2)cc(OC)c1OC	-2%	0%
CCCCOC(=O)c1ccc(NC(=O)CSc2nc3c(c(=O)[nH]2)CCCC3)cc1	-7%	-9%
CCc1ccc(NC(=O)N2CCN(Cc3nc4ccc(C)cc4o3)CC2)cc1	?	-2%
CCCN(CCC)C(=O)c1nn(C)c2c1CSc1ccc(C)cc1-2	21%	-6%
COc1cc(/C=N/NC(=O)c2cccc([N+](=O)[O-])c2)ccc1OCc1ccccc1	29%	-14%
CCCOc1ccc(C(=O)NC(=S)Nc2nc3ccccc3s2)cc1	?	2%
C/C(=N/NC(=O)c1ccoc1C)C12CC3CC(CC(C3)C1)C2	-7%	4%
O=C(O)C(c1ccccc1)N1CCCC1 (stereo not drawn)	7%	2%
CC(=O)Nc1cccc(-c2nnc(SCC(=O)c3cc([N+](=O)[O-])ccc3Br)o2)c1	-17%	-5%
Cc1cc(C)nc(SCc2ccc(C(=O)N/N=C/c3cccc(O)c3O)cc2)n1	4%	-6%
COc1ccc2c(c1)CC(C(=O)NCc1ccc(F)cc1)CO2 (stereo not drawn)	-5%	-2%
O=C(OCC1OC(OC(=O)c2cc(O)c(O)c(OC(=O)c3cc(O)c(O)c(O)c3)c2)[C@@H](OC(=O)c2cc(O)c(O)c(OC(=O)c3cc(O)c(O)c(O)c3)c2)C(OC(=O)c2cc(O)c(O)c(OC(=O)c3cc(O)c(O)c(O)c3)c2)C1OC(=O)c1cc(O)c(O)c(OC(=O)c2cc(O)c(O)c(O)c2)c1)c1cc(O)c(O)c(OC(=O)c2cc(O)c(O)c(O)c2)c1 (stereo partly drawn)	7.9µM*	16µM*
COc1ccc(-c2nc3cnc(N(C)C)nc3n(CCc3ccccc3)c2=O)cc1	2%	-1%
CCOc1ccccc1/C=N/NC(=O)Cc1csc(Nc2cccc(C(F)(F)F)c2)n1	10µM*	-2%
O=C(c1csnn1)N1CCC2(CC1)CN(c1ccccn1)C2	1%	-7%
SMILES	Cruzain inh noDet	Cruzain Triton
CCOC(=O)c1cnc(-n2nc(C)cc2C)nc1NNc1nc(-c2ccccc2)cc(-c2ccccc2)n1	20µM*	-1%
O=C(Cc1nc2ccccc2[nH]1)N/N=C/c1ccccc1	7%	-4%
COc1ccc(NC(=O)Cn2nnc(C(=O)Nc3ccc(C)c(F)c3)c2N)cc1Cl	6%	0%
CCCCCCCCCCCCCCC[C@@H](O)[C@@H](N)COP(=O)(O)O	-9%	3%
CCN(CC)CCCC(C)n1c(-c2ccccc2)nc2c(NCCO)nc(C)nc21 (stereo not drawn)	-2%	1%
C/C(N=NC(=[SH+])SCc1ccccc1)=C1\C=CC=CN1.[Cl][Cu]	-8%	5%
COc1cc(-c2cc(OC)c3c(C)oc(C)c3c(=O)c2)ccc1OC(=O)c1ccccc1Cl	26%	-21%
COc1cc(NC(=O)c2cccs2)c(C(=O)OCC(=O)c2cc(C)n(-c3ccc(F)cc3)c2C)cc1OC	4µM*	-2%
COc1ccc(OC)c(NC(=O)c2csnn2)c1	-22%	-4%
O=C1C2CC=CCC2C(=O)N1c1nc2n(n1)C(c1ccccc1)CC(c1ccccc1)N2 (stereo not drawn)	?	-3%
O=C(c1cc2sccc2n1Cc1ccccc1)N1CCN(c2nc3ccccc3s2)CC1	7.9µM*	-4%

From PubChem
